Reference: PubChem BioAssay AID651644 (National Center for Advancing Translational Sciences (NCATS), 2012)
The campaign covered roughly 360,000 compounds. About 750 (0.21%) were called active. About 2% were inconclusive and are not listed. Shown is part of a subset that was picked to be rich in actives. Values without a mark were called inactive. Calls come from the whole dose curve; as a rule, active = well fitted falling curve with a large enough effect; inconclusive = small, poorly fitted or top-dose-only effect; inactive = no such curve, though single readings can be large or run the other way.

Test: qHTS Assay for Inhibitors of the HIV-1 protein Vpr; note: nearly all actives have a fitted effect of over 50% in size
Settings: S. pombe RE007 Vpr strain, BacTiter-Glo ATP luminescence, 24 h; series mostly up to 92.2 µM; activity change, negative = less growth: at the top concentration
From the text: Human immunodeficiency virus type 1 (HIV-1), the causative agent of AIDS, contains a protein called viral protein R (Vpr) that plays an important role in the viral life cycle and the pathogenesis of HIV-1.
These Vpr specific activities include cytoplasmic-nuclear shuttling, induction of cell cycle G2 arrest and cell killing. The cytoplasmic-nuclear shuttling is believed to participate in nuclear transport of the proviral integration complex (PIC). The cell cycle G2 arrest induced by Vpr is thought to suppress human immune functions by preventing T cell clonal expansion and to provide an optimized cellular environment for maximal levels of viral replication. In addition, Vpr induces apoptosis, which may contribute to the depletion of CD4 T cells in HIV-infected patients. Since the Vpr-specific activities have been linked to such clinical manifestation of AIDS as activation of viral replication, suppression of host immune responses and depletion of CD4+ T-lymphocytes, identification of new molecular probes that can inhibit the Vpr activities could potentially provide a new approach to reduce Vpr-mediated detrimental effects in HIV-infected patients, and thus prolong patient's lives. Currently, there are no anti-Vpr drugs.
A fission yeast (Schizosaccharomyces pombe) model system for the Vpr studies has been developed which measures HIV-1 Vpr-induced cell death. This assay will be used for to screen the NIH Molecular Libraries Small Molecule Repository (MLSMR) identify small molecule HIV-1 Vpr inhibitors.
NIH Chemical Genomics Center [NCGC]
NIH Molecular Libraries Probe Centers Network [MLPCN]
Assay Submitter (PI): Richard Zhao, University of Maryland
The fission yeast RE007 strain was used, which carries a single integrated copy of HIV-1 vpr gene in the yeast chromosome. The starting culture was frozen stock 100ul of yeast RE007 in 150ml of *PMG+AL medium, Incubation in 30 degree plus 99% humidity for 18 hours. Next day dispensed 2.5ul of PMG+AL medium in each well to 1536 well white solid plate, then 23nL compound were delivered to each well using a pin tool. Check OD for overnight culture and add cell density at 0.01 for each well, incubation in 30 degree plus 99% humidity for 24 hours. After add 5 ul of *BacTiter/Glo detect reagent to each well at room temperature for 5 minutes then to red out results with Viewlux CCD camera.
% is set by controls: 0 for no effect and ±100 for the full control effect.

Compound | activity change, negative = less growth | Potency
COc1ccc(NC(=O)c2cccc(Cl)c2)c[n+]1[O-] | -16.9% | –
Cc1ccc(OCCCCc2c(C)n[nH]c2C)cc1 | 1.1% | –
O=C1COc2ccc(C(=O)COC(=O)CCOc3ccccc3)cc2N1 | 2.66% | –
COc1ccc(CCN2C(=O)CC(N3CCC(C(N)=O)CC3)C2=O)cc1OC (stereo unspecified) | -26.9% | –
Cc1cccc(C(=O)OCC(=O)NCC(C)C)c1O | 4.4% | –
CCOC(=O)c1ccc(N2C(=O)CC(N3CCC(C(=O)OCC)CC3)C2=O)cc1 (stereo unspecified) | – | 12.6 µM (active)
CCCCOC(=O)c1ccc(N2C(=O)CC(N3CCN(C/C=C/c4ccccc4)CC3)C2=O)cc1 (stereo unspecified) | -15.3% | –
Cc1ccc(S(=O)(=O)N(c2cccc(C)c2)C2CCS(=O)(=O)C2)cc1 (stereo unspecified) | -5.48% | –
CCn1ncc(C2=NOC(C(=O)N3CCN(c4ccccc4)CC3)C2)c1C (stereo unspecified) | -2.91% | –
CCCOc1ccc(NC(=O)CC2C(=O)N(C)C(=S)N2Cc2ccc3c(c2)OCO3)cc1 (stereo unspecified) | 26.4% | –
Cc1ccc2cc3cc(C(=O)N4CCCCCC4)oc3nc2c1 | -12.2% | –
O=C1C(Cl)=C(Oc2ccccc2)C(=O)c2ccccc21 | – | 3.16 µM (active)
COc1ccccc1N1CCN(S(=O)(=O)c2ccc3c(c2)NC(=O)CS3)CC1 | -1.45% | –
O=C(NCCc1ccccn1)c1cccnc1Oc1ccc(Cl)cc1 | 2.12% | –
CC1CCCC(C)N1C(=O)CN1CCN(c2nc(-c3ccc(F)cc3)cs2)CC1 (stereo unspecified) | 2.33% | –
NNC(=O)C1CCCn2c1nc1sc3c(c1c2=O)CCCC3 (stereo unspecified) | 12% | –
O=C(NC1=CC(=O)c2ccccc2C1=O)c1ccccc1 | – | 12.6 µM (active)
CC(C)Nc1ncnc2c1ncn2[C@H]1CN(Cc2ccncc2)C[C@@H](CO)O1 | 1.71% [at 18.4 µM] | –
CCOc1ccc(NCCC(=O)c2ccc3c(c2)OCO3)cc1 | – | 31.6 µM (active)
COC(=O)c1cc(C(=O)OC)cc(N2C(=O)CC(N3CCN(c4ccccc4)CC3)C2=O)c1 (stereo unspecified) | -22.8% | –
O=C(OCC(O)C(O)COC(=O)c1ccccc1)c1ccccc1 (stereo unspecified) | 11% | –
COC(=O)C1CCN(C(=O)COC(=O)c2cc(S(=O)(=O)N3CCOCC3)ccc2C)CC1 | 13.4% | –

Compound | activity change, negative = less growth | Potency
CCCCCCCCc1c(O)nc(-n2[nH]c(C)c(CCO)c2=O)[nH]c1=O | 1.19% | –
CC1(C(=O)Nc2ccc3c(c2)OCCO3)CSCC(=O)N1CCOc1ccccc1 (stereo unspecified) | -4.71% | –
Cc1cc(C)c2c(n1)sc1c(=O)n(-c3ccccc3)c(=O)[nH]c12 | -0.636% | –
CCOC(=O)c1ccc(N2C(=O)CC(Sc3nc(O)c(CC)c(=O)[nH]3)C2=O)cc1 (stereo unspecified) | -7.6% | –
COc1ccc(N2CCN(C3CC(=O)N(c4ccc5c(c4)OCCO5)C3=O)CC2)cc1 (stereo unspecified) | 13.6% | –
CCOc1ncccc1C(=O)Nc1ccc2c(c1)OCCO2 | 0.0868% | –
Cc1c(C(=O)OCC(=O)N(CCC#N)c2ccccc2)oc2c1ccc1ccccc12 | -3.92% | –
O=C(CCN1CCc2ccccc2C(O)(c2ccccc2)C1)c1ccc2c(c1)OCCO2 (stereo unspecified) | – | 5.62 µM (active)
O=C1CSC(=S)N1/N=C/c1ccc(O)c([N+](=O)[O-])c1 | – | 28.2 µM (active)
O=C(NC1CCCC1)C(c1c(F)cccc1Cl)N(C(=O)c1csnn1)C1CC1 (stereo unspecified) | 5.17% | –
CCn1cc(C(=O)N[C@@H](C)C(=O)NCCO)c(=O)c2cc3c(cc21)OCO3 | 8.19% | –
Cc1cccc(N2CCN(Cc3nc(C4CC4)no3)CC2)n1 | -6.17% | –
COc1ccc(C(=O)C(OP(=O)(OC)OC)c2ccccc2OC)cc1 (stereo unspecified) | -2.08% | –
CN(C)NC(=O)C(NC(=O)c1ccc(N)cc1)C12CC3CC(CC(C3)C1)C2 (stereo unspecified) | -5.22% | –
COc1ccc(C(CNC(=O)c2cc(S(=O)(=O)Nc3cccc(C)c3)ccc2C)N2CCCC2)cc1 (stereo unspecified) | -11% | –
Cc1ccc(-c2nn(-c3ccc(F)cc3)cc2C(=O)NCC(c2cccs2)N2CCOCC2)cc1 (stereo unspecified) | 19.5% | –
COP1(=O)C[C@@H](O)[C@@H](O)[C@@H](COCc2ccccc2)O1 (stereo partly specified) | 0.0821% | –
CC1Cc2ccccc2N1C(=O)c1cc2sccc2n1Cc1ccccc1 (stereo unspecified) | 9.42% | –
O=c1c2ccccc2ncn1CCc1ccncc1 | -15.9% | –
CCC(C)c1ccccc1N1CC(C(=O)N2CCN(S(=O)(=O)c3ccc(F)cc3)CC2)CC1=O (stereo unspecified) | 6.94% | –
O=C(CCn1nnnc1CN1CCOCC1)N1CCC(c2ccccc2Cl)C1 (stereo unspecified) | 3.11% | –
Cc1nn(CCCC(=O)NCc2ccccc2Cl)c(=O)c2nccn12 | -1.04% | –

Compound | activity change, negative = less growth | Potency
O=C(c1cccc(Br)c1)N1CCN(C2=NS(=O)(=O)c3ccccc32)CC1 | -12.3% | –
O=C(Nc1ccc(S(=O)(=O)N2CCc3ccccc3C2)cc1)c1ccccc1 | -4.11% | –
NC1=C([N+](=O)[O-])C(c2ccccc2)C2=C(CCCC2=O)O1 (stereo unspecified) | 1.87% | –
COc1ccc(N=C2C=CC(=O)O2)cc1 | – | 8.91 µM (active)
O=S(=O)(NCCS(=O)(=O)N1CCN(c2ccccc2)CC1)c1ccc(F)cc1 | -2.52% | –
CC1(C)CC[C@]2(C(=O)O)CC[C@]3(C)C(=CCC4[C@@]5(C)CC[C@H](O)C(C)(C)C5[C@H](O)C[C@]43C)[C@@H]2C1 (stereo partly specified) | 65.6% | –
Cc1cccc(NS(=O)(=O)c2ccc(-c3cnc(C4CC4)o3)cc2)c1 | -3.01% | –
CN1CCN(C(=O)c2ccccc2NC(=O)COc2ccccc2Cl)CC1 | -2.68% | –
CCOC(=O)N(Cc1ccccc1)C1CC1 | 12.2% | –
COc1ccccc1C(=O)NCc1nnc(SC(C)C(=O)Nc2nccs2)n1C (stereo unspecified) | 2.26% | –
CCCCc1c(O)nc2n(c1=O)CCS2 | -2.61% | –
CCOC(=O)c1ccc(N2C(=O)CC(N(C)Cc3ccccc3)C2=O)cc1 (stereo unspecified) | – | 12.6 µM (active)
COc1ccc(N2C(=O)CC(N3CCC(C(N)=O)CC3)C2=O)cc1 (stereo unspecified) | – | 25.1 µM (active)
CCOc1ccc(CCNC(=O)CSc2cc(=O)n(C)c3ccc(Cl)cc23)cc1OCC | -8.18% | –
O=C(Nc1ccccc1)c1nnsc1S(=O)(=O)c1ccc(Cl)cc1 | – | 6.31 µM (active)
COc1ccc(C(=O)CN2C(=O)NC3(CCc4ccccc43)C2=O)c(OC)c1 (stereo unspecified) | -0.673% | –
CCOc1ccc(C(=O)CCN2CCOCC2)cc1 | – | 39.8 µM (active)
CC(C)NC(=O)CSc1ccccc1C(=O)NCc1ccc2c(c1)OCO2 | -6.89% | –
Cc1cccc(C)c1NC(=O)Nc1ccccc1-n1ccnc1 | -10.5% | –
Cc1ccccc1OCC(=O)NCC(=O)OCC(=O)c1ccc2ccccc2c1 | -1.1% | –
O=C(Nc1nnc(C2COc3ccccc3O2)o1)c1ccc(F)cc1 (stereo unspecified) | -17.2% | –
O=C(Nc1ccc(F)cc1)Nc1nnc([C@H]2C[C@H](O)[C@@H](CO)O2)s1 | 3.26% | –
